# Screen size: about 260,000 compounds; about 2,200 (0.85%) were called active. This excerpt belongs to a sample that is enriched for actives. A number with no mark means an inactive call.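 How the source made its calls: active means compounds whose cAMP rise, as percent of the full-agonist control response, exceeds 60; inactive means the rest.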
# Target: Prostaglandin E2 receptor EP2 subtype (Homo sapiens) (UniProt P43116)
# Assay: modulation of human EP2 prostaglandin signaling – cell-based, HTRF cAMP, PGE2 stimulation, primary screen (AID 940);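 further: rat C6 glioma line stably carrying human EP2 under a CMV promoter; the protocol text gives 20 µM as final concentration; 100% = response of wells given 1 µM PGE2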
# Settings: EP2-expressing cells, cAMP HTRF FRET, PGE2 co-stimulation; at 25 µM; hits give high values
# Prostaglandin E2 receptor EP2 subtype (Homo sapiens), sequence (P43116 whole entry, looked up): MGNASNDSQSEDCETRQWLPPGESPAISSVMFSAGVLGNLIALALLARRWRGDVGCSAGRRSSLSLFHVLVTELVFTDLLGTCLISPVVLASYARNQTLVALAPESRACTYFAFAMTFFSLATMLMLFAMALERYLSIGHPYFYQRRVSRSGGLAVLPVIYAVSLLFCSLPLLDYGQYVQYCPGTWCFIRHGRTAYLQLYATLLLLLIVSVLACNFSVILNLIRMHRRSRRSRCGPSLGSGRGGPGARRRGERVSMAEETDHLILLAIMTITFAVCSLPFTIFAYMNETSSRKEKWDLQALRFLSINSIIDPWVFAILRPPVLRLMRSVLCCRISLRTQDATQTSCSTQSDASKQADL
row,Structure (SMILES),induction
1,CCOc1ccc(NC(=O)CSc2ncnc3c2sc2ccccc23)cc1,78.8% (active)
2,COC(=O)Cn1c(C)nc2ccccc2c1=O,6.77%
3,Fc1ccc(CSc2nnc(-c3cc4c(s3)-c3ccccc3CC4)o2)cc1,1.98%
4,COc1cc(NC(=O)CSc2ncnc3c2sc2nc4cc(C)ccc4cc23)cc(OC)c1,-7.45%
5,CCn1c(SCC(=O)Nc2ccc(C)cc2C)nnc1C(C)C,-31.6%
6,C=CCNC(=O)CSc1nc(-c2ccc(OC)cc2)cc(C(F)(F)F)n1,-95.2%
7,Cn1c(COc2cccc3ccccc23)nnc1SCC(=O)Nc1ccccc1Cl,5.15%
8,COc1cccc(C2(NC(=O)c3cccc(N4CCCCS4(=O)=O)c3)CCCC2)c1,-5.04%
9,Cc1cc2c(s1)c1cnn(CC(=O)NC(C)C)c(=O)c1n2C,-39.8%
10,Cc1ccccc1N(C(=O)c1ccco1)C(C(=O)NC1CCCC1)c1ccco1 (stereo not drawn),15%
11,CCN(CC)c1nc2c(c(=O)n(C)c(=O)n2C)n1Cc1ccc(C)cc1,-126%
12,COc1ccccc1NC(=O)COc1ccc(/C=C/C2=CCN(C)CC2)cc1OC,-73.1%
13,Cc1ccccc1CN1CCC(N2CCCCC2)CC1,-20.6%
14,COC(=O)C1=C(C)N(C)C(C)=C(C(=O)OC)C1c1cccc(Br)c1,66.5% (active)
15,CCCc1nc(SCC(=O)OCC)c2c(C)c(C)sc2n1,74% (active)
16,CCNc1nc(C)c([N+](=O)[O-])c(C)c1C#N,68.9% (active)
17,O=C(CSc1nc(-c2ccco2)cc(C(F)(F)F)n1)Nc1ccc(Cl)cc1Cl,-110%
18,O=C(COc1ccc(Cl)cc1)Nc1ccccc1CO,-10.2%
19,CCOC(=O)c1c(CN2CCOCC2)nc2ccc(Cl)cc2c1-c1ccccc1,22.7%
20,CC1(C(=O)N(CC(=O)NCc2ccc(F)cc2)C2CCCC2)CC(=O)N=C2C=CC=CN21 (stereo not drawn),-9.59%
21,NNC(=O)COc1ccc(C2SCCS2)cc1,-9.97%
22,Cc1ccc2cc(C(c3nnnn3C3CCCC3)N3CCC(C)CC3)c(=O)[nH]c2c1C (stereo not drawn),-2.6%
23,CC(=O)NCC(O)c1ccc([N+](=O)[O-])cc1 (stereo not drawn),1.39%
24,CCCCCn1c(SCCC(C)C)nc2c1c(=O)[nH]c(=O)n2C,69.2% (active)
25,CCN(CC)C(=O)CSc1nc2c(C)c(C)ccc2cc1C#N,27.6%
26,CCCc1nn(CC(=O)NC2CC2)c(=O)c2cc3ccsc3n12,-12%
27,CN(C(=O)C1CCCCC1)c1nc(-c2ccc(Cl)cc2)cs1,-0.87%
28,CCCNc1ncnc2sc(C)c(C)c12,17.6%

# Reference: PubChem BioAssay AID940 (Emory University Molecular Libraries Screening Center, 2007)
